Results filed as inconclusive are left out. Calls of active or inactive are those of the source. Rule for the calls, unless noted: active = hit-call score of the fitted dose curve at least 0.9, where 1 is the maximum; inactive = score below 0.9.

Data on five molecules can be found in PubChem BioAssay (EPA / NIEHS).

Assay [1] deals with Glucocorticoid receptor (Homo sapiens) (UniProt P04150). As to the kind of experiment: ATG_GR_TRANS: Attagene TRANS-FACTORIAL HepG2 Assay for human Glucocorticoid Receptor (GR) (AID 2282978; active = hit-call score of the fitted dose curve at least 0.9, where 1 is the maximum;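 note: activators score as hits since higher reporter transcript over DMSO is fitted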). As to conditions: HepG2 Attagene TRANS GR reporter, mRNA transcription. An outline of the steps: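 HepG2 cells transiently transfected with GAL4-UAS reporter units and exogenous GR-Gal4 chimera, dosed 24 h. Reporter mRNA by RT-PCR, FAM labeling, HpaI digest and capillary electrophoresis; gain-of-signal fit versus DMSO.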

Assay [2] addresses Oxysterols receptor LXR-alpha (Homo sapiens) (UniProt Q13133). As to the kind of experiment: ATG_LXRa_TRANS: Attagene TRANS-FACTORIAL HepG2 Assay for human Liver X Receptor alpha (LXRa) (AID 2282980; active = hit-call score of the fitted dose curve at least 0.9, where 1 is the maximum). The following applies: HepG2 Attagene TRANS reporter, LXRa transactivation. The essentials: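 HepG2 cells were transiently transfected with multiplexed reporter units driven by chimeric LXRa–GAL4 fusion proteins, then dosed for 24 h. Reporter mRNA was quantified by RT-PCR, fluorescent labelling and capillary electrophoresis; gain of signal fitted against DMSO baseline.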

For assay [3], the target named is Oxysterols receptor LXR-beta (Homo sapiens) (UniProt P55055). As to the kind of experiment: ATG_LXRb_TRANS: Attagene TRANS-FACTORIAL HepG2 Assay for human Liver X Receptor beta (LXRb) (AID 2282981; active = hit-call score of the fitted dose curve at least 0.9, where 1 is the maximum). As to conditions: HepG2 Attagene TRANS GAL4-LXRb reporter, mRNA. An outline of the steps: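 HepG2 cells transiently transfected with multiple reporter transcription units carrying chimeric NR-Gal4 proteins acting on GAL4-UAS reporters; compound exposure 24 h. Reporter mRNA quantified by RT-PCR, 6-FAM labelling, HpaI digestion and capillary electrophoresis; gain of signal versus DMSO.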

The target in assay [4] is Hepatocyte nuclear factor 4-alpha (Homo sapiens) (UniProt P41235). As to the kind of experiment: ATG_HNF4a_TRANS: Attagene TRANS-FACTORIAL HepG2 Assay for human Hepatocyte Nuclear Factor 4 alpha (HNF4a) (AID 2282982; active = hit-call score of the fitted dose curve at least 0.9, where 1 is the maximum). As to conditions: HepG2 HNF4a transactivation reporter, mRNA readout. An outline of the steps:
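HepG2 cells transiently transfected with multiplexed GAL4-UAS reporter units responsive to chimeric NR-GAL4 proteins; compound exposure 24 h. Reporter mRNA quantified by RT-PCR, 6-FAM labelling, HpaI digestion and capillary electrophoresis; gain of signal versus DMSO baseline.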

Assay [5] in a line: ATG_M_06_TRANS: Attagene TRANS-FACTORIAL HepG2 Assay for M06 Transcription Factor (Internal Marker) (AID 2282983; active = hit-call score of the fitted dose curve at least 0.9, where 1 is the maximum). As to conditions: HepG2 Attagene TRANS M06 internal marker reporter. An outline of the steps: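 HepG2 cells transiently transfected with multiplexed GAL4-UAS reporter transcription units; after 24 h compound exposure, reporter mRNA measured by RT-PCR, FAM-labelled primer extension, HpaI digestion and capillary electrophoresis. Gain-of-signal fitted versus DMSO baseline; background control readout.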

The nature of assay [6]: ATG_M_32_TRANS: Attagene TRANS-FACTORIAL HepG2 Assay for M32 Transcription Factor (Internal Marker) (AID 2282984; active = hit-call score of the fitted dose curve at least 0.9, where 1 is the maximum). As to conditions: HepG2 Attagene TRANS M32 internal marker reporter. The essentials: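 HepG2 cells transiently transfected with multiple GAL4-UAS reporter transcription units, dosed for 24 hours; reporter mRNA quantified by RT-PCR, 6-FAM primer extension, HpaI digestion and capillary electrophoresis. Gain-of-signal fitted versus DMSO baseline; internal background-control marker.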

The target in assay [7] is Nuclear receptor subfamily 4 group A member 2 (Homo sapiens) (UniProt P43354). As to the kind of experiment: ATG_NURR1_TRANS: Attagene TRANS-FACTORIAL HepG2 Assay for human Nuclear Receptor Related Protein 1 (NURR1) (AID 2282985; active = hit-call score of the fitted dose curve at least 0.9, where 1 is the maximum). The following applies: HepG2 Attagene TRANS reporter, mRNA readout. An outline of the steps: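 HepG2 cells transiently transfected with GAL4-UAS reporter units and chimeric NR-Gal4 constructs; chemical exposure 24 h. Reporter mRNA quantified by RT-PCR, fluorescent labelling and capillary electrophoresis; gain of signal fitted relative to DMSO baseline.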

Assay [8] deals with Transcriptional activator Myb (Homo sapiens) (UniProt P10242). Put plainly: ATG_Myb_CIS: Attagene CIS-FACTORIAL HepG2 Assay for human Myeloblastosis (Myb) Proto-Oncogene Transcription Factor (AID 2282986). As to conditions: HepG2 Attagene CIS-FACTORIAL Myb reporter transcription; actives raise or lower the signal. An outline of the steps:
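Transiently transfected HepG2 cells carrying a multiplexed cis-promoter reporter set report endogenous Myb activity after 24 h compound exposure. Reporter mRNA is read by RT-PCR with capillary electrophoresis of fluorescent products, fitted bidirectionally against DMSO.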

The nature of assay [9]: ATG_NFI_CIS: Attagene CIS-FACTORIAL HepG2 Assay for human Nuclear Factor I (NFI) (AID 2282989). As to conditions: HepG2 cis-regulatory reporter, NFI response element transcription; actives raise or lower the signal. An outline of the steps:
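Reporter transcripts were measured by RT-PCR with fluorescent primer extension and capillary electrophoresis 24 h post-treatment. HepG2 cells carried transiently transfected cis-regulated reporter constructs reporting endogenous factor activity; gain or loss fitted against DMSO baseline.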

Assay [10] has as its target Myc proto-oncogene protein (Homo sapiens) (UniProt P01106). Put plainly: ATG_Myc_CIS: Attagene CIS-FACTORIAL HepG2 Assay for human Myelocytomatosis (Myc) Proto-Oncogene Transcription Factor (AID 2282990). As to conditions: HepG2, Attagene cis-reporter transcription factor activity; actives raise or lower the signal. An outline of the steps: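 DMSO-normalised, bidirectionally fitted reporter mRNA signal. HepG2 cells transfected with cis reporter constructs, treated 24 h; transcripts detected by RT-PCR, 6-FAM primer extension and CE.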

Assay [11] in a line: ATG_NRF2_ARE_CIS: Attagene CIS-FACTORIAL HepG2 Assay for human Nuclear Factor Erythroid 2 Related Factor 2 (NFR2) response to Antioxidant Response Elements (ARE) (AID 2282992).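 For AC50: reporter mRNA level measured by RT-PCR and capillary electrophoresis fluorescence.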 As to conditions: HepG2 Attagene ARE/NRF2 reporter, transcription factor activity; actives raise or lower the signal. The essentials: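 Transient MRTU transfection of HepG2; 24 h compound exposure; TriZol RNA, RT with oligo(dT), PCR, 6-FAM primer extension, HpaI cut, CE. Bidirectional fit vs DMSO.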

Assay [12] can be described thus: ATG_Oct_MLP_CIS: Attagene CIS-FACTORIAL HepG2 Assay for human Octamer-Binding Transcription Factor (Oct) (AID 2282993). As to conditions: HepG2 Attagene cis-factorial Oct reporter, mRNA; actives raise or lower the signal. An outline of the steps:
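Readout is reporter transcript level from RT-PCR with fluorescent primer extension and capillary electrophoresis, fitted in both directions against DMSO. Transfected HepG2 reporter units report endogenous factor activity after 24 h dosing.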

The target in assay [13] is Cellular tumor antigen p53 (Homo sapiens) (UniProt P04637). Put plainly: ATG_p53_CIS: Attagene CIS-FACTORIAL HepG2 Assay for human p53 Transcription Factor (AID 2282994). As to conditions: HepG2 p53 cis-element reporter, Attagene mRNA; actives raise or lower the signal. The essentials:
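HepG2, transient MRTU transfection (cis promoter elements, endogenous TFs); 24 h dosing; RNA isolation, RT-PCR, 6-FAM primer extension, HpaI digest, CE fluorescence; bidirectional fit vs DMSO.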

A short description of assay [14]: BSK_3C_TissueFactor: BioMAP Diversity Plus: 3C Assay for Tissue Factor Biomarker Activity (AID 2282997). As to conditions: BioMAP 3C HUVEC, tissue factor biomarker readout; actives raise or lower the signal. The essentials: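 Primary human umbilical vein endothelial cells in the 3C system were exposed to test chemical for 24 h, then Tissue Factor measured by ELISA. Activity was fitted bidirectionally against DMSO as negative control and baseline.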

Assay [15] can be described thus: BSK_3C_uPAR: BioMAP Diversity Plus: 3C Assay for Urokinase-type plasminogen activator receptor (uPAR) Biomarker Activity (AID 2282998). As to conditions: BioMAP 3C HUVEC, uPAR biomarker ELISA; actives raise or lower the signal. The essentials: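 Cell-surface uPAR on HUVEC (3C system) read by ELISA at 24 h post-treatment, with DMSO as baseline and fitting in both directions. Parallel cultures stained with SRB to flag overt cytotoxicity.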
In general terms: In an ELISA, binding on a coated surface is turned into a signal by an enzyme label.

Assay [16] deals with Estrogen-related receptor gamma (Homo sapiens) (UniProt P62508). As to the kind of experiment: ATG_ERRg_TRANS: Attagene TRANS-FACTORIAL HepG2 Assay for human Estrogen-Related Receptor gamma (ERRg) (AID 2282977; active = hit-call score of the fitted dose curve at least 0.9, where 1 is the maximum;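 note: hits increase reporter signal over DMSO so potencies reflect activators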). As to conditions: HepG2 Attagene TRANS reporter, ERRg transactivation. The essentials: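 Transient HepG2 transfectants, 24 h compound exposure, GAL4-UAS reporter mRNA by RT-PCR/6-FAM labelling/capillary electrophoresis; positive direction vs DMSO.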

Assay [17] can be described thus: ATG_NF_kB_CIS: Attagene CIS-FACTORIAL HepG2 Assay for human Nuclear Factor Kappa B (NF-kB) (AID 2282991). The following applies: HepG2 Attagene cis-factorial NF-kB reporter mRNA; actives raise or lower the signal. An outline of the steps:
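HepG2 cells transfected with cis-promoter-driven reporter units, so endogenous transcription factor activity is measured. Reporter mRNA quantified 24 h after dosing by RT-PCR and capillary electrophoresis, with bidirectional fitting against DMSO.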

The target of assay [18] is Nuclear respiratory factor 1 (Homo sapiens) (UniProt Q16656). As to the kind of experiment: ATG_NRF1_CIS: Attagene CIS-FACTORIAL HepG2 Assay for human Nuclear Respiratory Factor 1 (NRF1) Orphan Gene (AID 2282987). The following applies: HepG2 NRF1 cis-element reporter, Attagene multiplex; actives raise or lower the signal. An outline of the steps:
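HepG2 cells transiently transfected with multiple cis-regulated reporter units, exposed 24 h. Reporter mRNAs measured by RT-PCR, fluorescent labelling, HpaI digestion and capillary electrophoresis; bidirectional fitting against DMSO.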

Sequence of Glucocorticoid receptor (Homo sapiens) (P04150 whole entry, looked up, the tested form may be a part): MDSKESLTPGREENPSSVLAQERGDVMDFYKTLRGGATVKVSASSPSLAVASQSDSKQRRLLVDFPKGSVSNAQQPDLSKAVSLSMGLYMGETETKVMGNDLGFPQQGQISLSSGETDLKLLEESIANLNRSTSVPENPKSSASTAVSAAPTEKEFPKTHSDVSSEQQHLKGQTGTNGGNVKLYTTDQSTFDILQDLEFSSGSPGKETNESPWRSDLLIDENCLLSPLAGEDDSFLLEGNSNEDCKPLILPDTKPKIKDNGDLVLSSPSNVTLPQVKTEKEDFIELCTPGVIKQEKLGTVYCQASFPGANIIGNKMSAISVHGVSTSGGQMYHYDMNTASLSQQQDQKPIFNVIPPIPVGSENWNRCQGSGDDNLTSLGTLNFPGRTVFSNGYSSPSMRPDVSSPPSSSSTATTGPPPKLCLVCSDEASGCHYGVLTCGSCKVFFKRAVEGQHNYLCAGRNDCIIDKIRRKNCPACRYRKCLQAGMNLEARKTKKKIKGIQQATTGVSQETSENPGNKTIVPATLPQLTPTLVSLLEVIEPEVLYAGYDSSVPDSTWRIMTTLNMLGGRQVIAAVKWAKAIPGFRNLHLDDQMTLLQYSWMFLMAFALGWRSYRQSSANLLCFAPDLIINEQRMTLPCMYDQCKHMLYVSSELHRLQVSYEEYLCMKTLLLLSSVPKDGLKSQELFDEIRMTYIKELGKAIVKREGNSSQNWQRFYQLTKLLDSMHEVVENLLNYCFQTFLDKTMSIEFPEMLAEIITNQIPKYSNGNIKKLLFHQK
Sequence of Estrogen-related receptor gamma (Homo sapiens) (P62508 whole entry, looked up, the tested form may be a part): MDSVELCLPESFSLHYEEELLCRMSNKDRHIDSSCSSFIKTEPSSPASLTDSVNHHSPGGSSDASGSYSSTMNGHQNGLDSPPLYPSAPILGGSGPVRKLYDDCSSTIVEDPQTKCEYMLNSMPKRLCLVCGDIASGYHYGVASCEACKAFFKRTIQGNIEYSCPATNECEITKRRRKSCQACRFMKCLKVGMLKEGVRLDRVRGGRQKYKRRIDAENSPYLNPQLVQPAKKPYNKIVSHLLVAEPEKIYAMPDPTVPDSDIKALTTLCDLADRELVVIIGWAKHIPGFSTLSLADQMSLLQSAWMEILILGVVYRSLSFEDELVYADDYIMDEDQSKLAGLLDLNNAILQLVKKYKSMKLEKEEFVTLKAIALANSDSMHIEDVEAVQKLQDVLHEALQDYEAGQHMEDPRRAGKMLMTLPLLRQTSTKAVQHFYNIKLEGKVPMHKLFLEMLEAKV
Sequence of Transcriptional activator Myb (Homo sapiens) (P10242 whole entry, looked up): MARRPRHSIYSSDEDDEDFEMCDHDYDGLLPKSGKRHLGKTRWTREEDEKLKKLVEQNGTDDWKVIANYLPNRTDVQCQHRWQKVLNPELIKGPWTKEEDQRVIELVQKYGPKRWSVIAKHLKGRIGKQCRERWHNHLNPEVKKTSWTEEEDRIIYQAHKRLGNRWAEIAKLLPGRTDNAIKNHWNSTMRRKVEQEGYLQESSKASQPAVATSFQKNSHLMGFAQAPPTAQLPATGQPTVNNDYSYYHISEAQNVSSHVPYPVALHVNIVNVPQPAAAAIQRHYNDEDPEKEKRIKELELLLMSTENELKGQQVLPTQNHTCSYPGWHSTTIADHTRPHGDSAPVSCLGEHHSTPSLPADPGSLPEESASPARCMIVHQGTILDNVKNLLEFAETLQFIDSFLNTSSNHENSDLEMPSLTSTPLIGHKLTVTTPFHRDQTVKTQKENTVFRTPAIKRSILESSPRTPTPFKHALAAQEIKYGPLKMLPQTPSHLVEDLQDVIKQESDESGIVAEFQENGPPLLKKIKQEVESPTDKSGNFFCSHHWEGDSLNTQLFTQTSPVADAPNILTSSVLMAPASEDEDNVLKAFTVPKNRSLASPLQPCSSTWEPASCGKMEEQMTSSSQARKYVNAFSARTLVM
Sequence of Myc proto-oncogene protein (Homo sapiens) (P01106 whole entry, looked up): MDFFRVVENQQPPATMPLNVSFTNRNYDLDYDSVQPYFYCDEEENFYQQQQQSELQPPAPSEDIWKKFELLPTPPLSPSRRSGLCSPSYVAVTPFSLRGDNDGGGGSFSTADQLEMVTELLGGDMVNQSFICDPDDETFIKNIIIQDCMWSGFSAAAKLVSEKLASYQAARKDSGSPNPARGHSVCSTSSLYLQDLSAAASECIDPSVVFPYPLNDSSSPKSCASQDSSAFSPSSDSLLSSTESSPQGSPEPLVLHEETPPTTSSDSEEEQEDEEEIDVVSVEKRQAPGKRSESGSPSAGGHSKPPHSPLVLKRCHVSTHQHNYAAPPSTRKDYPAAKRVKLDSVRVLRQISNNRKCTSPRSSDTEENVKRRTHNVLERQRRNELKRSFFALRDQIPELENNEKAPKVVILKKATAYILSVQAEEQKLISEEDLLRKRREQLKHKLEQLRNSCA
Sequence of Oxysterols receptor LXR-alpha (Homo sapiens) (Q13133 whole entry, looked up, the tested form may be a part): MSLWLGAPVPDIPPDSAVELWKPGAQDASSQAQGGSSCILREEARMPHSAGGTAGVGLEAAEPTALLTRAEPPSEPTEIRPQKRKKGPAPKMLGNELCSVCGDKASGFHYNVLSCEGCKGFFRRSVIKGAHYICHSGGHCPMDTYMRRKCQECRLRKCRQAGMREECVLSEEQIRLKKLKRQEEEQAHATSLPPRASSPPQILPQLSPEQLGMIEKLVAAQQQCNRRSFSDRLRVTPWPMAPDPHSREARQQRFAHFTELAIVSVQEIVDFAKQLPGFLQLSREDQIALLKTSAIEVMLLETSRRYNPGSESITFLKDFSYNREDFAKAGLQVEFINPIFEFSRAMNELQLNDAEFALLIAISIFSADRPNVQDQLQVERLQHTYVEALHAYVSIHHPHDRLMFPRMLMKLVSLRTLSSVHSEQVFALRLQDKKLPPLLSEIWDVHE
Sequence of Oxysterols receptor LXR-beta (Homo sapiens) (P55055 whole entry, looked up, the tested form may be a part): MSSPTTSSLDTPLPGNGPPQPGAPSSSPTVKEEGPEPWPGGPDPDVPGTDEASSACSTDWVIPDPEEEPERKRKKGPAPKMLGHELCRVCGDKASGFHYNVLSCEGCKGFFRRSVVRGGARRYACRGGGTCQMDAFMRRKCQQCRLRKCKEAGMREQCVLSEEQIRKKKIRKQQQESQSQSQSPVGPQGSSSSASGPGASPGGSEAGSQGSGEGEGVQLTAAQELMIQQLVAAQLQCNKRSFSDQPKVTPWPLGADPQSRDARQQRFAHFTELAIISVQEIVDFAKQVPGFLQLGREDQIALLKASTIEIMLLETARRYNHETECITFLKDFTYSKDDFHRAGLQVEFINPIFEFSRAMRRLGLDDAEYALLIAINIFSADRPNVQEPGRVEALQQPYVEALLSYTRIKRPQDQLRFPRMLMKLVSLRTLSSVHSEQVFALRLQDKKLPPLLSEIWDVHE
Sequence of Hepatocyte nuclear factor 4-alpha (Homo sapiens) (P41235 whole entry, looked up, the tested form may be a part): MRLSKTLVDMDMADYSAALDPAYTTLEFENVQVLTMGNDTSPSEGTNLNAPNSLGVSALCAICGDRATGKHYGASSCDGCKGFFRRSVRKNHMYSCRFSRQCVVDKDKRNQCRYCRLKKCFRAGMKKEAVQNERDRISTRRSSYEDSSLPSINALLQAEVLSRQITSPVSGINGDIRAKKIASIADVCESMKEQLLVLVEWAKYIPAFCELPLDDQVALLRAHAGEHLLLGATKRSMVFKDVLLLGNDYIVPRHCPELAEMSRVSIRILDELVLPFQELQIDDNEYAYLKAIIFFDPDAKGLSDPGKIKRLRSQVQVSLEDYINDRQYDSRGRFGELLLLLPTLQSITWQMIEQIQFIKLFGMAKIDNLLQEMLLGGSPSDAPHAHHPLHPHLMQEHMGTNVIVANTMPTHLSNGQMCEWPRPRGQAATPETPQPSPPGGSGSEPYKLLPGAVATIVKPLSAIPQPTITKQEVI
Sequence of Nuclear receptor subfamily 4 group A member 2 (Homo sapiens) (P43354 whole entry, looked up, the tested form may be a part): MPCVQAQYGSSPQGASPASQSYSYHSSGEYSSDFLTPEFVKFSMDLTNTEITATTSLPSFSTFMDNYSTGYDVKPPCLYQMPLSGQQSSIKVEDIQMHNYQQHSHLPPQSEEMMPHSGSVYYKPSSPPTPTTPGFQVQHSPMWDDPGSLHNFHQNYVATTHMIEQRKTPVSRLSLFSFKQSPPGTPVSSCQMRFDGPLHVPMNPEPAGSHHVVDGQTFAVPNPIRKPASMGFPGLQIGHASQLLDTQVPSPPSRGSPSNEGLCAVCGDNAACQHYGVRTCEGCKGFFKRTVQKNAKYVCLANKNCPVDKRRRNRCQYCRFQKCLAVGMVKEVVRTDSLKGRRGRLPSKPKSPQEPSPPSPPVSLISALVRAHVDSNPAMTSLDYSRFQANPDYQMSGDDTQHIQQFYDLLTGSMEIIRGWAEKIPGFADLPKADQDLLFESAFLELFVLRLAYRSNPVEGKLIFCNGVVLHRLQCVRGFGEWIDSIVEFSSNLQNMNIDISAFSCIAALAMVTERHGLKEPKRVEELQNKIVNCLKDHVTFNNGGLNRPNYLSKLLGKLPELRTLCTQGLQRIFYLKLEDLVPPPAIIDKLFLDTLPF
Sequence of Nuclear respiratory factor 1 (Homo sapiens) (Q16656 whole entry, looked up): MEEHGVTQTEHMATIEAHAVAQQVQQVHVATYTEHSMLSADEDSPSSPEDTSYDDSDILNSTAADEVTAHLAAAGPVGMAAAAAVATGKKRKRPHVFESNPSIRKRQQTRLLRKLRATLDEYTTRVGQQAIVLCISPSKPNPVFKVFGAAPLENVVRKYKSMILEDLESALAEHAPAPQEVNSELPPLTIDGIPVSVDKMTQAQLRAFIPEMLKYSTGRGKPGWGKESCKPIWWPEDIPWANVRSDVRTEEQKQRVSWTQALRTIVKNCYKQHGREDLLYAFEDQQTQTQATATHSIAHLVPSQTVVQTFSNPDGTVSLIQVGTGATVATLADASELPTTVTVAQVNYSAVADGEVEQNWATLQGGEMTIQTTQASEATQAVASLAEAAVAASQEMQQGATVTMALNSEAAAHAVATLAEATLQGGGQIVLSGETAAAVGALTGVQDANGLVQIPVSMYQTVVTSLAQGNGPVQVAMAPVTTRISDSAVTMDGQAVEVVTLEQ

On to `CSC1=N[C@@](C)(c2ccccc2)C(=O)N1Nc1ccccc1`, for which the molecule was called inactive in assay [1], in assay [2], in [3], in assay [4], in assay [5] and in assay [6]. Besides, the molecule was classed as inactive in [7], in assay [8], in [9], in assay [10] and in assay [13]. For the same molecule, the half-maximal activity concentration (AC50) (as a rule, the concentration at which the activity in the assay is half-maximal) in assay [11] is 4.24 µM (active); in assay [12], 10.7 µM (active); in assay [14] it was 1.68 µM (active); in assay [15], 7.46 µM (active).

Consider `CCCCOC(=O)[C@@H](C)Oc1ccc(Oc2ccc(C#N)cc2F)cc1`, for which the molecule was classed as inactive in assay [16], in [1], in [2], in assay [3], in assay [6] and in [8]. In addition, the molecule was classed as inactive in assay [9], in [10], in assay [17], in assay [11], in [12] and in [14]. For the same molecule, the outcome in assay [15] was inactive.

On to `C=C(C)[C@H]1Cc2c(ccc3c2O[C@@H]2COc4cc(OC)c(OC)cc4[C@@H]2C3=O)O1`, for which the result in [16], in assay [2], in [3], in assay [4], in assay [5] and in assay [8] was inactive. Moreover, the molecule was called inactive in assay [9] and in assay [10]. Besides, the AC50 was 0.063 µM (active) in [17]; 0.00527 µM (active) in assay [11]; 0.0306 µM (active) in [12]; 8.69 µM (active) in assay [14]; 7.25 µM (active) in assay [15].

On to `COP(=O)(NC(C)=O)SC` (stereo not drawn), for which the call in assay [1], in assay [2], in assay [3], in assay [4], in assay [5] and in assay [8] was inactive. The molecule was called inactive in [9], in assay [10], in [11], in [12], in assay [14] and in [15].

As to `CC(COc1ccc(Oc2ccccc2)cc1)Oc1ccccn1` (stereo not drawn), the molecule was called inactive in assay [16], in [2], in [3], in [4], in assay [6] and in assay [7]. Besides, the call in assay [8], in assay [18], in assay [9], in assay [10] and in [14] was inactive. Further, the AC50 was 13.8 µM (active) in assay [17], 7.23 µM (active) in assay [11], 13 µM (active) in assay [12] and 23.6 µM (active) in assay [15].
